# Assay results from PubChem BioAssay (Tox21).
# Inconclusive results are not listed. Calls of active or inactive are those of the source. The call rests on the fitted dose curve; in most records, active means well fitted inhibition curve with a large enough effect in the repeat runs; inconclusive means weak or mixed curves; inactive means no such curve, though single readings can be large or run the other way.
# Biological target: Estrogen receptor (Homo sapiens) (UniProt P03372)
# Assay: qHTS assay to identify small molecule antagonists of the estrogen receptor alpha (ER-alpha) signaling pathway using the BG1 cell line in the presence of 0.1 nM 17-beta-estradiol (AID 1259244); further: nearly all actives have a fitted effect of over 50% in size
# Details: VM7Luc4E2 (BG1) ERE-luciferase, antagonist mode, 0.1 nM E2, 22 h; series mostly up to 92.4 µM; activity change, negative = inhibition: at the top concentration
# Description: National Center for Advancing Translational Sciences [NCATS]
# NIH Chemical Genomics Center [NCGC]
# U.S. Environmental Protection Agency [EPA]
# National Institutes of Environmental Health Sciences [NIEHS]
# National Toxicology Program [NTP]
# U.S. Food and Drug Administration [FDA]
# Estrogen receptor (ER), a member of the nuclear hormone receptor plays an important role in development, metabolic homeostasis and reproduction. Two subtypes of ER, ER-alpha and ER-beta, have similar expression patterns with some uniqueness in both types. Endocrine disrupting chemicals (EDCs) and their interactions with steroid hormone receptors like ER causes disruption of normal endocrine function. Therefore, it is important to understand the effect of environmental chemicals in ER signaling pathway. For identifying ER antagonists, VM7Luc4E2 cell line was used to screen against Tox21 compound libraries.
# VM7Luc4E2 cell line (provided by Denison MS, University of California) endogenously express full-length ER-alpha and is stably transfected with a plasmid containing four estrogen responsive elements (ERE) upstream of a luciferase reporter gene. The current screening for identification of ER-alpha inhibitors against Tox21 compound libraries used lower concentration (0.1 nM) of 17beta-Estradiol as a stimulator.
# Tox21 Assay Protocol Summary:
# VM7Luc4E2 cells were cultured in phenol red free assay medium containing 10% charcoal stripped FBS for 5 days prior to the assay. The cells were dispensed at 4,000 cells/well in 4 uL of assay medium into white wall/solid-bottom 1536-well plates (Corning Life Sciences, Corning, NY) using a Multidrop Combi (ThermoFisher Scientific, Waltham, MA) dispenser. After the assay plates were incubated at 37C and 5% CO2 for 24 hr, 23 nL of compounds dissolved in DMSO, positive controls or DMSO only was transferred to the assay plates by a Pintool station (Kalypsys, San Diego, CA). The transfer of compounds was followed by the addition of 1 uL of 0.1 nM (final concentration) agonist (17beta-Estradiol)/assay medium using a Flying Reagent Dispenser (FRD, Aurora Discovery, San Diego, CA). The plates were incubated at 37C and 5% CO2 for 22 hr. For luciferase reporter gene assay, 4 uL of ONE-Glo reagent (Promega Corporation, Madison, WI) was added to each well using the FRD and after 30 min incubation at room temperature luminescence intensity was measured using ViewLux plate reader (PerkinElmer, Shelton, CT).
# On the % scale 0 is the no-effect control and ±100 the full control effect; potency means the concentration at half of the fitted maximal effect.
# Chain of Estrogen receptor (Homo sapiens) (P03372 whole entry, looked up): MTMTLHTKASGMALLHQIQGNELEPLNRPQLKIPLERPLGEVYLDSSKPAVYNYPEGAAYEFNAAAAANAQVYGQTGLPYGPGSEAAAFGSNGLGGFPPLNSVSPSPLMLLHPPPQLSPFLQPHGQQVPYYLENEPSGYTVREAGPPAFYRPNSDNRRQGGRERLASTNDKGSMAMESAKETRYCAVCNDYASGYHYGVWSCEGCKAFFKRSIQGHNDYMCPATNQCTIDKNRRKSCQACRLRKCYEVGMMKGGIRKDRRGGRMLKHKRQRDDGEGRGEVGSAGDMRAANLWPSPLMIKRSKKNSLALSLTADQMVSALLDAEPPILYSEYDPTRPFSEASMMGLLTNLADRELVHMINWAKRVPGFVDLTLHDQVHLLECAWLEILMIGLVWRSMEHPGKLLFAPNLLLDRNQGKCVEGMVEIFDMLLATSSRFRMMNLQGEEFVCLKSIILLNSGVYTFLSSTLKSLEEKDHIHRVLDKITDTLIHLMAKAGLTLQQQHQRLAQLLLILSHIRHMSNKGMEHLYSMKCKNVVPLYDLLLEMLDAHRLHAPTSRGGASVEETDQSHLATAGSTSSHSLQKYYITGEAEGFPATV
SMILES,"activity change, negative = inhibition",Potency
COC(=O)C(C)O (stereo not given),20% (inactive),
CCCCN1C[C@H](O)[C@@H](O)[C@H](O)[C@H]1CO,-0.622% [at 42.5 µM] (inactive),
CNCCC(Oc1ccccc1OC)c1ccccc1 (stereo not given),-0.866% [at 42.5 µM] (inactive),
Nc1ccc(Oc2ccc(N)c(N)c2)cc1,-37.3% (inactive),
CN1CCN(C2=Nc3ccccc3Oc3ccc(Cl)cc32)CC1,-17.5% [at 42.5 µM] (inactive),
c1ccc(CN(CC2=NCCN2)c2ccccc2)cc1,0.459% [at 42.5 µM] (inactive),
CCCCCCCCCCCCOCCOS(=O)(=O)O,-26.1% (inactive),
CCCc1c2oc(C(=O)O)cc(=O)c2cc2c(=O)cc(C(=O)O)n(CC)c12,1.44% [at 42.5 µM] (inactive),
CCC(=O)O[C@]1(C(=O)SCF)[C@H](C)C[C@H]2[C@@H]3C[C@H](F)C4=CC(=O)C=C[C@]4(C)[C@@]3(F)[C@@H](O)C[C@@]21C,26.1% [at 42.5 µM] (inactive),
CCOC(=O)c1cc(=O)c2c(OCC(COc3cccc4oc(C(=O)OCC)cc(=O)c34)OC(=O)[C@@H](N)CCCCN)cccc2o1,7.71% [at 42.5 µM] (inactive),
CCCNC(C)(C)COC(=O)c1ccccc1,-4.1% [at 42.5 µM] (inactive),
O=C1CCN(c2ccccc2)N1,38.7% (inactive),
C=CCc1cc(OC)c(O)c(C(=O)NCCO)c1,-12% [at 42.5 µM] (inactive),
CCCCC(CC)COC(=O)COc1cc(Cl)c(Cl)cc1Cl (stereo not given),1.84% (inactive),
CN1CCN(c2c(F)cc3c(=O)c(C(=O)O)cn(CCF)c3c2F)CC1,-3.08% [at 42.5 µM] (inactive),
O=Cc1ccc(F)c(Br)c1,9.43% (inactive),
Clc1cccc(-c2cc(Cl)cc(Cl)c2)c1,7.08% (inactive),
COc1ccccc1N1CCN(CCCNc2cc(=O)n(C)c(=O)n2C)CC1,5.38% [at 42.5 µM] (inactive),
CCCC(CCC)(C(=O)OCC)C(=O)OCC,3.41% [at 42.5 µM] (inactive),
CC(C)C1=CC2=CC[C@@H]3[C@](C)(CCC[C@@]3(C)C(=O)O)[C@H]2CC1,-0.231% (inactive),

SMILES,"activity change, negative = inhibition",Potency
COC(=O)/C=C(/C)N,1% [at 42.5 µM] (inactive),
COc1ccc(S(=O)(=O)Nc2nnc(CC(C)C)s2)cc1,6.36% [at 42.5 µM] (inactive),
O=C1CCCCC1C1CCCCC1 (stereo not given),-11.1% (inactive),
NC(=O)NS(=O)(=O)c1ccc(Cl)cc1,1.05% [at 42.5 µM] (inactive),
C=Cc1ccccc1,23.9% (inactive),
NS(=O)(=O)c1cc(-c2nn[nH]n2)c(NCc2cccs2)cc1Cl,14.4% [at 42.5 µM] (inactive),
CCCCCCC,5.12% (inactive),
CC/C=C\CCOC(=O)C(C)C,7.03% (inactive),
CC(C)CCCCCCc1ccc(OCCOCCO)cc1,-1.88% (inactive),
CCN(CC)CCOc1ccc(Cc2ccccc2)cc1,9.88% [at 42.5 µM] (inactive),
CCCCC(=O)O[C@]1(C(=O)CO)[C@H](C)C[C@H]2[C@@H]3CCC4=CC(=O)C=C[C@]4(C)[C@@]3(F)[C@@H](O)C[C@@]21C,15.3% [at 42.5 µM] (inactive),
CCOc1ccccc1N,,30.4 µM (active)
CCC(=O)Nc1ccc(O)cc1,3.52% [at 42.5 µM] (inactive),
CCCCCCCCCC/C=C/C#N,0.175% (inactive),
CC(=O)N(CC(O)CN(C(C)=O)c1c(I)c(C(=O)NCC(O)CO)c(I)c(C(=O)NCC(O)CO)c1I)c1c(I)c(C(=O)NCC(O)CO)c(I)c(C(=O)NCC(O)CO)c1I (stereo not given),-0.815% [at 42.5 µM] (inactive),
CCCCNc1ccc(C(=O)OCCN(CC)CC)cc1,15.5% [at 42.5 µM] (inactive),
C[C@@H]1CN(c2c(F)c(F)c3c(=O)c(C(=O)O)cn(C4CC4)c3c2F)C[C@H](C)N1,0.469% [at 19 µM] (inactive),
C[C@]12C(=O)OC(=O)[C@H]1[C@H]1C=C[C@@H]2C1,17.5% (inactive),
Cc1nnc(SCC2=C(C(=O)O)N3C(=O)[C@@H](NC(=O)Cn4cnnn4)[C@H]3SC2)s1,2.89% [at 42.5 µM] (inactive),
O=C(O)c1ccccc1Nc1cc(Cl)ccc1C(=O)O,-11% [at 19 µM] (inactive),
